Source: PubChem (National Center for Advancing Translational Sciences (NCATS))
Vif-A3F inh: qHTS for Inhibitors of Vif-A3F Interactions: qHTS | HeLa A3F-eYFP + Vif (tagged APOBEC3F with the HIV-1 protein that degrades it), YFP fluorescence increase | 390,000 tested, 0.2% active | Potency, µM (titrated, usually from 46.1 µM), for the others: at the top dose activity, negative = active; note: potency is the fitted concentration of half-maximal effect; % of control where 0% means no effect; nearly all actives have a fitted effect of over 65% in size
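HeLa cells stably expressing Vif plus C-terminally eYFP-tagged A3F were seeded, incubated overnight at 37 deg C, dosed with compound, incubated overnight again at 37 deg C. Yellow fluorescence (Ex 488/Em 500-530) reported blocked Vif-mediated A3F-eYFP degradation.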
TRPML1 blocker: qHTS for Inhibitors of the Human Mucolipin Transient Receptor Potential 1 (TRPML1) | activity change, negative = inhibition, % (concentration not given with the values) | TRPML1-inducible cells, Ca2+ dye fluorescence, FDSS; stronger effect = lower value; inhibition of EC80 agonist-evoked calcium signal | 390,000 tested, 0.02% active; in the data active = activity change below about -50%; inconclusive = between about -30% and that limit;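 note: stimulus is agonist 54-4 at its EC80 concentration; % is set by controls: 0 for no effect and ±100 for the full control effect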
Target sequence (Q9GZU1 whole entry, looked up): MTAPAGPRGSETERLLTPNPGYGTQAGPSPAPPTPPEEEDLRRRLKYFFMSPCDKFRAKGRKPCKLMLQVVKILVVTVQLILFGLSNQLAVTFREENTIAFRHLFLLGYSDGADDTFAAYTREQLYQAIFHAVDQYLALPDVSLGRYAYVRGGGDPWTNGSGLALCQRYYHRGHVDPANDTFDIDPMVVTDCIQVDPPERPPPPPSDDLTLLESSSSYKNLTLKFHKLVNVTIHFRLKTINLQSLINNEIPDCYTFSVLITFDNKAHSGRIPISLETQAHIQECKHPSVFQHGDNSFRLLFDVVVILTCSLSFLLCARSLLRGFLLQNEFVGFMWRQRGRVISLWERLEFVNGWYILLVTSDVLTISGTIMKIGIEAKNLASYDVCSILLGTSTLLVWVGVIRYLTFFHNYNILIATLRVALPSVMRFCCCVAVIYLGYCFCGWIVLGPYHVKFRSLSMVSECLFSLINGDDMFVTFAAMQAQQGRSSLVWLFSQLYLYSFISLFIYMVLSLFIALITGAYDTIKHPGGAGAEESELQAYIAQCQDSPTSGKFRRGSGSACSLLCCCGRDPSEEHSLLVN
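Tet-induced TRPML1-DL cells loaded with Ca8 no-wash calcium dye were read kinetically on FDSS. Compound addition was followed by EC80 agonist 54-4 (4 uM final); inhibition was read over 110 s.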
Vif-A3G inh: qHTS for Inhibitors of Vif-A3G Interactions: qHTS; DNA dC->dU-editing enzyme APOBEC-3G (Homo sapiens), Q9HC16; HeLa A3G-eYFP + Vif (tagged APOBEC3G with the HIV-1 protein that degrades it), YFP fluorescence, overnight; Potency, µM (top dose mostly 46.1 µM), without a hit: top-dose activity, negative = active, actives largely listed as inhibitors; 410,000 tested, 0.076% active; AID 602310, 2012; note: potency is the fitted concentration of half-maximal effect; % is set by controls: 0 for no effect and ±100 for the full control effect; nearly all actives have a fitted effect of over 60% in size
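Read-out is eYFP fluorescence (Ex 488/Em 500-530) from Vif-expressing HeLa A3G-eYFP cells; more signal means A3G escaped Vif-mediated degradation. Cells plated overnight, compound pinned in, incubated overnight at 37 deg C.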
GRP78 ERSR act: qHTS for Inducers of the Endoplasmic Reticulum Stress Response (ERSR) in Human Glioma: qHTS | U87-MG GRP78 promoter luciferase reporter, 16 h | Potency, µM, without a hit: at the top dose activation, usual class: activators | 420,000 tested, 0.02% active | AID 602332, 2012; note: potency is the fitted concentration of half-maximal effect; series mostly up to about 76 µM; % of control where 0% means no effect; nearly all actives have a fitted effect of over 35% in size
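Stably transfected U87-MG glioma cells carrying a GRP78-based luciferase sensor; 16 h compound incubation. Luminescence end-point read 10 min after Bright-Glo addition at room temperature.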
TRPML1 agonist: qHTS for Agonists of the Human Mucolipin Transient Receptor Potential 1 (TRPML1); Mucolipin-1 (Homo sapiens), Q9GZU1; TRPML1-expressing cells, Ca2+ dye fluorescence, FDSS; activation, % (no concentration beside the values); 410,000 tested, 0.12% active; in the data active = activation above about 50%; inconclusive = mostly about 30% to 49%; note: 0% is about no effect
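Tetracycline-induced TRPML1-DL cells are seeded and incubated overnight before loading with a no-wash Ca2+ dye and quencher. Agonist activity is taken from the 110 s fluorescence read following compound pin-transfer on an FDSS, before EC80 54-4 challenge.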
12-LOX inh: Primary qHTS assay for inhibitors of human arachidonate 12S-lipoxygenase (ALOX12): Round 2 | purified 12hLO, xylenol orange hydroperoxide absorbance | AID 1671190, 2021 | 580,000 tested, 1.1% active | Polyunsaturated fatty acid lipoxygenase ALOX12 (Homo sapiens), P18054 | Potency, µM (top dose mostly 108 µM), for the others: at the highest dose activity change, negative = inhibition, hits mostly inhibitors; note: potency is the fitted concentration of half-maximal effect; % is set by controls: 0 for no effect and ±100 for the full control effect
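Purified human 12hLO (150 nM final) in 25 mM Hepes, 0.01% Triton X-100, pH 7.0 was preincubated 15 min at room temperature with compound. Then 40 uM arachidonic acid was added, 30 min. Hydroperoxide was read by Fe-XO absorbance ratio 573/405 nm.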
* hit, by the source's call; i = inactive; ? = inconclusive; · = no result shown; ! = not active in a repeat; [ ] = dose if it differs, or a comment. Rows were chosen to be rich in hits. Some 1.3% of all compounds tested hit in one or more screens of this group. Unless noted, calls come from the whole dose curve; as a rule, active = well fitted curve in the direction sought with a large enough effect; inconclusive = small, poorly fitted or top-dose-only effect, or another doubt; inactive = no such curve, though single readings can be large; an effect the other way counts as inactive or inconclusive.

SMILES	Vif-A3F inh	TRPML1 blocker	Vif-A3G inh	GRP78 ERSR act	TRPML1 agonist	12-LOX inh
Cc1cc(C)n(-c2nc(Nc3ccccc3)nc(-n3nc(C)cc3C)n2)n1	-2%	15	-1%	-2%	0	12%
Cc1ccc(-n2nc3ccc(N)cc3n2)cc1Cl	0%	·	-1%	-10%	·	0%
COc1ccccc1Nc1nc(-c2cccc(N3C(=O)c4ccccc4C3=O)c2)cs1	1%	-17	0%	-4%	1	-14%
O=C(NCCc1cccs1)c1ccc(Cl)cc1	-6%	18	1%	-11%	-1	i
CN(C(=O)c1cccc(Cl)c1)c1nc2ccccc2o1	·	·	·	·	·	5%
COc1ccc(OCCOC(=O)Cc2coc3cc(C)c(C)cc23)cc1	·	·	·	·	·	9%
O=C(COc1ccc([N+](=O)[O-])cc1)NNC(=S)NC(=O)c1ccc(Br)cc1	6%	9	0%	8%	0	40µM*
O=C(Nc1ccccc1)N[C@H]1[C@H](O)[C@@H](N2CCOCC2)[C@@H]2OC[C@H]1O2	·	·	·	·	·	47%[176 µM]
N=C1/C(=C/c2coc3ccccc3c2=O)C(=O)N=C2SC(c3ccco3)=NN12	?	-16	-2%	-2%	81*	·
Cc1ccc(S(C)(=O)=O)cc1NCc1ccc(F)cc1Br	·	·	·	·	·	-29%
O=C1NCc2ccccc2CC12CCCN(Cc1ccccc1)C2 (stereo not drawn)	·	·	·	·	·	5%[6.33 µM]
O=C1S/C(=C/c2ccc(N3CCOCC3)o2)C(=O)N1Cc1ccc(F)cc1	?	-14	?	0%	20	10µM*
CCCCCCCCCCCCc1ccc(NC(C)=O)cc1	·	·	·	·	·	21%
COc1cc(/C=N/OC(C)=O)cc(OC)c1OC	·	·	·	·	·	-1%
O=S(=O)(CCCSc1nc2ccccc2s1)c1ccccc1	·	·	·	·	·	38%
Cc1cc2oc(=O)cc(CN3CCCCCC3)c2cc1C(C)C	·	·	·	·	·	18µM*
CC(=O)NC1(C)CCN(Cc2cnc(-c3cccc(C(F)(F)F)c3)s2)CC1	·	·	·	·	·	28µM*
CN1CCN(c2ccc3nnc(CCC(=O)NCC4CCN(Cc5ccc(F)cc5)CC4)n3n2)CC1	·	·	·	·	·	31%
Cc1ccc(S(=O)(=O)N2CCN(Cc3cc(=O)oc4cc(O)c(Cl)cc34)CC2)cc1	·	·	·	·	·	45µM*
CCc1nnc(NS(=O)(=O)c2ccc(NC(=S)NC(=O)/C=C/c3ccccc3)cc2)s1	-12%	-13	-20%	-4%	-1	22µM*
Cc1ccccc1NC(=S)NCCc1ccccc1	-13%	-11	-3%	-2%	0	?
CCN(C(=S)Nc1cccc(C)c1)c1ccccc1	4%	-17	-2%	-1%	0	-23%
Cc1ccc(-c2nn(-c3cccc(F)c3)cc2CN2CCN(c3ccccn3)CC2)o1	-10%	6	1%	-2%	2	8.9µM*
O=C(Nc1ccc(N2CCOCC2)cc1)c1cccc2ccccc12	-2%	?	10µM*	1%	1	-22%
c1cnc(N2CCN(Cc3ccc4c(c3)OCO4)CC2)nc1	2%	14	1%	0%	-1	22µM*!
SMILES	Vif-A3F inh	TRPML1 blocker	Vif-A3G inh	GRP78 ERSR act	TRPML1 agonist	12-LOX inh
S=C(NCCCCN(Cc1ccc(Cl)cc1)c1ccc(Br)cn1)NCCCc1cnc[nH]1	·	·	-20%	-7%	2	35µM*
Oc1ccc(Cl)cc1CNc1cnc2ccccc2c1	3%	-6	-14%	9%	1	40µM*
COc1ccc(NC(=O)CSc2nccnc2N2CCN(c3ccccc3OC)CC2)cc1OC	·	·	·	·	·	-2%
CCOC(=O)c1ccc(Nc2nc3ccccc3nc2NS(=O)(=O)c2ccc(Cl)cc2)cc1	7.1µM*	6	-27%	-3%	1	-6%
COc1cccc(/C=C(/C#N)C(=O)c2c(Cl)cccc2Cl)c1	·	·	·	·	·	7.1µM*
O=C(NC(=O)c1ccccc1)C1=C(N2CCCC2)COC1=O	0%	35	0%	-8%	0	12%
Cc1cc(C)cc(OCCN(C)C(=O)c2cc(=O)[nH]c3ccccc23)c1	·	·	·	·	·	-29%
CN(C)c1ccc(N=C(C#N)c2ccccc2)cc1	·	·	·	·	·	-2%
COc1cc(/C=C(/C#N)C(=O)c2c(Cl)cccc2Cl)cc(OC)c1	·	·	·	·	·	28µM*
CC(c1ccc(F)cc1)N(C)CCC(=O)N1CCCCC1 (stereo not drawn)	·	·	·	·	·	7%
O=C(c1cccc(F)c1)N1CCC2(CC1)NC(=O)N(Cc1ccc(F)cc1)C2=O	·	·	·	·	·	17%
COC(=O)C1=C(C)N(Cc2ccco2)C(=O)/C1=C\c1ccc([N+](=O)[O-])cc1	3.2µM*	-1	?	?	5	?
CC(=O)N1C(=O)/C(=C2\SC(=S)N(NS(=O)(=O)c3ccc(C)cc3)C2=O)c2ccccc21	1%	2	4%	-5%	3	45µM*
CC(=O)NCCNc1nc(NCc2cccs2)nc2ccsc12	·	·	-3%	-3%	6	?
Cc1nc(SCC(=O)CC(=O)OC(C)C)c(C#N)c(C)c1C	4%	-1	-2%	2%	71*	-7%
O=S(=O)(Nc1cccc2cccnc12)c1ccc(S(=O)(=O)N2CCCC2)cc1	-19%	-3	?	?	66*	19%
NS(=O)(=O)c1cccc(NC(=S)NC(=O)C23CC4CC(CC(C4)C2)C3)c1	-29%	-12	0%	9%	0	32µM*
CC(=S)/C=C1\Sc2ccccc2N1C	-1%	-8	1%	0%	0	10µM*
CCCCn1c(-c2csc3ccccc23)n[nH]c1=S	-16%	10	-3%	-5%	1	?
CCOC(=O)Nc1ccc2c(CN3CCC(C(=O)OCC)CC3)cc(=O)oc2c1	·	·	·	·	·	-1%
O=C(Cc1cccc2ccccc12)Nc1cc(Cl)ccc1C(=O)O	0%	43	-8%	2%	1	18µM*!
c1ccc(CSC2=NCCCN2)cc1	-2%	-14	0%	-3%	3	?
CCCCCCn1nc(C(=O)OCC(=O)Nc2ccc(C(N)=O)cc2)c2ccccc2c1=O	·	·	·	·	·	-4%
C/C(=N/Nc1ccc(F)cc1F)c1ccccc1Br	·	·	·	·	·	50µM*
CN(C)S(=O)(=O)NC(=O)c1cc(Br)ccc1F	·	·	·	·	·	-7%
CCN(CC(=O)NCc1cccs1)C(=O)CCC(=O)c1ccc(C)cc1	3%	10	-1%	-1%	-1	28µM*
N#C/C(=C\c1ccc(O)c(O)c1)C(=O)Nc1ccccc1	-22%	-3	-14%	?	1	50µM*
CCn1c(COc2ccc(Cl)cc2C)n[nH]c1=S	·	·	·	·	·	14µM*
COC(=O)C1=C(C)NC(=S)NC1c1ccc(-c2cc(Cl)ccc2Cl)o1 (stereo not drawn)	?	-2	2%	-1%	3	18µM*
